Reference: PubChem BioAssay AID624116 (National Center for Advancing Translational Sciences (NCATS), 2012)
Inconclusive results are not listed. The source made the active and inactive calls. The call rests on the fitted dose curve; in most records, active means well fitted activation curve with a large enough effect; inconclusive means small, poorly fitted or top-dose-only effect; inactive means no such curve, though single readings can be large or run the other way.

assay: qHTS Assay for Rab9 Promoter Activators: Hit Validation Using Renilla Luciferase Read-Out for Rab9; details: Huh7 Rab9 promoter Renilla luciferase reporter, 24 h; series mostly up to 76.9 µM; activation, negative = inhibition: at the top concentration; on activation, negative = inhibition: % of control where 0% means no effect
Summary of the method: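 Huh7 cells stably carrying promoter-luciferase reporter, exposed to compound for 24 h at 37 deg C. Luminescence read 10 min after adding luciferase detection reagent at room temperature.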
Potency means the concentration at half of the fitted maximal effect.

For `Cc1ccc(S(=O)(=O)/N=C2\C=C(Nc3cccc(C(=O)O)c3)C(=O)c3ccccc32)cc1`, which “activation, negative = inhibition” value is on record?
The value was -96.1% (inactive).

Which “activation, negative = inhibition” value does the source give for `Cc1cccc(C)c1NC(=O)Nc1cccs1` here?
Its value is 2.79% (inactive).

With `COC(=O)CSc1nc2cc3c(cc2cc1C#N)OCO3` as the compound, how does the “activation, negative = inhibition” value read?
Its value is -9.61% (inactive).

For `COC(=O)c1sccc1NC(=S)OC`, which “activation, negative = inhibition” value is on record?
Its value is 9.49% (inactive).

With `O=C(Nc1ccc(-c2nc3cccnc3s2)cc1)c1ccc(Cl)nc1` as the compound, how does the “activation, negative = inhibition” value read?
The value was -11% (inactive).

Which “activation, negative = inhibition” value does the source give for `C=CCn1c(C)nnc1SCC(=O)Nc1nccs1` here?
The value was -0.0592% (inactive).

Which “activation, negative = inhibition” value does the source give for `CC1(C)CC(=O)c2c(O)c(-c3ccccc3)c(=O)n(-c3ccccc3)c2C1` here?
Its value is 0.198% (inactive).

Which “activation, negative = inhibition” value does the source give for `CCCN(CCC)CCCNC(=O)c1cc2cc3ccc(Cl)cc3nc2o1` here?
The value was 1.11% (inactive).

Which “activation, negative = inhibition” value does the source give for `Cc1ccc(S(=O)(=O)N2CCN(c3cnn(C)c(=O)c3Cl)CC2)cc1` here?
Its value is -1.64% (inactive).

With `CN(C)C(=O)[C@H]1C[C@H]1[C@@H](O)[C@H](CO)NC(=O)[C@H](COCc1ccccc1)NC(=O)OC(C)(C)C` as the compound, how does the “activation, negative = inhibition” value read?
The value was -3.65% (inactive).

Which “activation, negative = inhibition” value does the source give for `O=C(CSc1nnc(Cc2cc(=O)[nH]c(=O)[nH]2)n1-c1ccc(Cl)cc1)NC1CCCC1` here?
Its value is -2.18% (inactive).

For `O=C(CCCn1c(=O)oc2ccccc21)N1CCN(c2ccccn2)CC1`, which “activation, negative = inhibition” value is on record?
The value was -4.46% (inactive).

Which “activation, negative = inhibition” value does the source give for `Cc1nnc2n(c1=O)N=C(c1ccc(Cl)cc1)CS2` here?
Its value is 1.19% (inactive).

For `Nc1nc(SCCO)[nH]c(=O)c1NC(=O)c1ccco1`, which “activation, negative = inhibition” value is on record?
Its value is 5.9% (inactive).

For `COC(=O)c1cn(NC(=O)C2CCCCC2)c(=O)c2ccccc12`, which “activation, negative = inhibition” value is on record?
The value was 0.264% (inactive).

For `O=C(N/N=C/c1ccc(-c2ccc(Br)cc2)o1)c1ccc2c(c1)OCO2`, which “activation, negative = inhibition” value is on record?
The value was -4.86% (inactive).

Which “activation, negative = inhibition” value does the source give for `COCCNC(=O)C1CCC(CNS(=O)(=O)c2ccc(F)cc2)CC1` (stereo not drawn) here?
Its value is -3.79% (inactive).

Which “activation, negative = inhibition” value does the source give for `CCCNC(=O)C1CCN(S(=O)(=O)c2ccc3[nH]c(=O)ccc3c2)CC1` here?
Its value is -0.496% (inactive).

With `COC(=O)c1ccccc1S(=O)(=O)NNC(=O)Nc1ccccc1` as the compound, how does the “activation, negative = inhibition” value read?
The value was 0.761% (inactive).

Which “activation, negative = inhibition” value does the source give for `O=C(NNC(=O)C1COc2ccccc2O1)c1ccccc1O` (stereo not drawn) here?
The value was -25.9% (inactive).

With `CCN(CC)S(=O)(=O)c1ccc(NCc2ccccn2)nc1` as the compound, how does the “activation, negative = inhibition” value read?
The value was 1.11% (inactive).

With `O=C(CSc1nnc(-c2ccc([N+](=O)[O-])cc2)o1)Nc1ccccn1` as the compound, how does the “activation, negative = inhibition” value read?
The value was -5.92% (inactive).

For `O=C(CCCN1C(=O)C(c2ccccc2)Oc2cccnc21)Nc1ccccc1Cl` (stereo not drawn), which “activation, negative = inhibition” value is on record?
Its value is 4.77% (inactive).

With `O=C(CSc1nnc(-c2ccccn2)o1)Nc1ccccc1F` as the compound, how does the “activation, negative = inhibition” value read?
Its value is -6.23% (inactive).

Which “activation, negative = inhibition” value does the source give for `CC1CCc2sc(C(=O)NNC(=S)NC3CC3)cc2C1` (stereo not drawn) here?
The value was -53.2% (inactive).

With `COc1ccccc1N(C(=O)c1snc(C(N)=O)c1N)C(C(=O)NC1CCCCC1)c1cccc(OC)c1OC` (stereo not drawn) as the compound, how does the Potency read?
The Potency was 26 µM (active).

Which “activation, negative = inhibition” value does the source give for `CCCCCCC(=O)Nc1ccc(C(=O)N/N=C/c2cccnc2)cc1` here?
The value was 4.77% (inactive).

Which “activation, negative = inhibition” value does the source give for `O=C(CCCOc1ccc(Cl)cc1)N1CCCCC1` here?
The value was -14.9% (inactive).

Which Potency does the source give for `O=C(O)C1=CC[C@@H](c2ccc(Cl)cc2)N(S(=O)(=O)c2ccc(Cl)cc2)[C@H]1c1ccccc1` here?
The Potency was 14.6 µM (active).

With `Cc1ccc(NC(=O)c2ncc(Cl)c(Cl)c2Cl)cc1C` as the compound, how does the “activation, negative = inhibition” value read?
Its value is -39.1% (inactive).

For `Cc1ccc2c(c1)sc1nc(=O)n(-c3ccccc3)c(=O)n12`, which “activation, negative = inhibition” value is on record?
Its value is -16.2% (inactive).

Which “activation, negative = inhibition” value does the source give for `CC(C)(C)NC(=S)NNC(=O)c1ccc2ncccc2c1` here?
Its value is -21.4% (inactive).

Which “activation, negative = inhibition” value does the source give for `Cc1nc(-c2ccc(S(=O)(=O)Oc3ccc(Cl)cc3Cl)s2)cs1` here?
Its value is -34.2% (inactive).

With `Cc1cc(C)cc(N(CC(=O)NC2CCCC2)C(=O)CNC(=O)c2ccco2)c1` as the compound, how does the “activation, negative = inhibition” value read?
Its value is -9.62% (inactive).

With `Cc1ccc(C(=O)NC2CCN(CC(=O)Nc3c(C)cc(C)cc3C)CC2)cc1` as the compound, how does the “activation, negative = inhibition” value read?
Its value is -10.1% (inactive).

With `Cc1nn(CCCC(=O)NCc2ccc(F)cc2)c(C)c1[N+](=O)[O-]` as the compound, how does the “activation, negative = inhibition” value read?
Its value is -6.9% (inactive).

Which “activation, negative = inhibition” value does the source give for `Fc1ccc(-c2nc3nc4ccccc4nc3n2Cc2ccco2)cc1` here?
Its value is -26% (inactive).

For `CCOC(=O)c1ccc(NC(=O)Oc2cc(C)c(Cl)cc2C(C)C)cc1`, which “activation, negative = inhibition” value is on record?
Its value is -0.506% (inactive).
